Reference: PubChem BioAssay AID602329 (Broad Institute, 2012)
Hit rate of the full screen: of about 360,000 compounds, about 510 (0.14%) were called active.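 The calls were made as follows: active = mean normalized replicate activity at least 40 and at least half of replicates scoring 40 or more; inconclusive = only one of the two criteria met; inactive = mean below 40 and under half of replicates reaching 40.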 What follows is part of a selection rich in actives, with near analogues and random picks from the rest.

Target: DNA repair and recombination protein RAD54-like (Homo sapiens) (UniProt Q92698)
Sequence (Q92698 whole entry, looked up): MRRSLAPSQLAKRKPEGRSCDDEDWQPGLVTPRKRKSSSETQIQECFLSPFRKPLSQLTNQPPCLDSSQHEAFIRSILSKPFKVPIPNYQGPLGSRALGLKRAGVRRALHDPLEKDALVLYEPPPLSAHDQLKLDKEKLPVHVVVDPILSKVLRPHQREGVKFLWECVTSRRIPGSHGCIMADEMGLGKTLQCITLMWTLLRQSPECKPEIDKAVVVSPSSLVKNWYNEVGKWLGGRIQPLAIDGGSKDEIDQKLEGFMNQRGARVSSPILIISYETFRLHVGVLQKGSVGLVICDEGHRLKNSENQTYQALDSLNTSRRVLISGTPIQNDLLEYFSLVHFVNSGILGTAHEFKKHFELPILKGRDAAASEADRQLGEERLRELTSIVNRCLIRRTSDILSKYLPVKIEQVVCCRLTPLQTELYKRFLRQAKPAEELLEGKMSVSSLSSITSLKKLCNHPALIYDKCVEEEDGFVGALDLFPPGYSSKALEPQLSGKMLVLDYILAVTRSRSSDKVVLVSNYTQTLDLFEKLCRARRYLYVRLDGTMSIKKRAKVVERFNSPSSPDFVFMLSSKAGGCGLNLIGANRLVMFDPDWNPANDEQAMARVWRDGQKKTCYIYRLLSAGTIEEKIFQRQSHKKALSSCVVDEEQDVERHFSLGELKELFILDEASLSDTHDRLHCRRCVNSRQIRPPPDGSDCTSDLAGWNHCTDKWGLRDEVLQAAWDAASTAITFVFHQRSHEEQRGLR
Assay: RAD54 Holliday junction migration blockers – biochemical, fluorescence, single point, primary screen (AID 602329);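 also: 0% = median of neutral control wells and 100% = median of positive control wells; inhibitors cause a drop in the FAM fluorescence signal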
Conditions: RAD54 Holliday junction branch migration, FAM/BHQ fluorescence; at 10.4 µM; stronger effect = higher value

**Q.** `CN1CCN(c2cc(N3CCNCC3)ccc2[N+](=O)[O-])CC1` was tested. Which inhibition did it give?
**A.** The inhibition was 68% (active).

**Q.** Which inhibition does the source give for `COC(=O)[C@H]1[C@H](CO)[C@H]2Cn3c(ccc(-c4cccc(F)c4)c3=O)[C@@H]1N2Cc1ccccc1` here?
**A.** The inhibition was 9.7% (inactive).

**Q.** For `O=C(O)[C@H]1[C@H](CO)[C@H]2Cn3c(ccc(-c4ccccc4)c3=O)[C@@H]1N2S(=O)(=O)c1ccccc1F`, which inhibition is on record?
**A.** Its inhibition is 6.58% (inactive).

**Q.** Which inhibition does the source give for `COC(=O)[C@H]1[C@H](CO)[C@H]2Cn3c(ccc(C4=CCCC4)c3=O)[C@@H]1N2C(=O)CC1CC1` here?
**A.** Its inhibition is 1.44% (inactive).

**Q.** Which inhibition does the source give for `C[C@H](CO)N1C[C@H](C)[C@H](CN(C)C(=O)Oc2ccc3ccccc3c2)OCc2cnnn2CCCC1=O` here?
**A.** Its inhibition is -17.1% (inactive).

**Q.** `CCOc1cccc(=NC2CCCCC2)c2c(C)[nH]c(C)c12` was tested. Which inhibition did it give?
**A.** The inhibition was 76.8% (active).

**Q.** Which inhibition does the source give for `COc1cccc(-c2ccc3n(c2=O)C[C@@H]2[C@@H](CO)[C@H](C(=O)O)[C@H]3N2C(=O)c2cnccn2)c1` here?
**A.** Its inhibition is -0.151% (inactive).

**Q.** Which inhibition does the source give for `COC(=O)[C@@H]1[C@@H](CO)[C@@H]2Cn3c(ccc(C4=CCCCC4)c3=O)[C@H]1N2CC1CC1` here?
**A.** The inhibition was -6.66% (inactive).

**Q.** How did the inhibition turn out when `COc1cccc(-c2nc3ccc(N4CCN(C)CC4)cc3[nH]2)c1` was run?
**A.** The inhibition was 19.3% (inactive).

**Q.** For `O=C(O)[C@@H]1[C@@H](CO)[C@@H]2Cn3c(ccc(-c4ccccc4F)c3=O)[C@H]1N2C(=O)c1cccnc1`, which inhibition is on record?
**A.** The inhibition was -3.76% (inactive).
